About 83,000 compounds went through this panel and 20% of them were active in at least one assay; those are over-represented in the sample as a whole.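 Treatment: one concentration, 48 hours, 96-well format. Scoring: percent growth, with anything below 10 considered active.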 A number with no mark means an inactive call. The source made the active and inactive calls.
These molecules were tested on K-562 leukemia (assay: NCI-60 one-dose screen, 48 h (100 = growth as untreated, 0 = no growth, -100 = all killed)). Details: 10 µM unless noted.

SMILES | growth
Cc1cc(N(CCCNc2ccnc3cc(Cl)ccc23)Cc2ccccn2)nc(N2CCOCC2)n1 | 67.8%
C=C(CNCCc1ccc(O)cc1)[C@@H]1CC[C@]2(COC3CCCCO3)CC[C@]3(C)[C@H](CC[C@@H]4[C@@]5(C)CCC(N)C(C)(C)[C@@H]5CC[C@]43C)[C@@H]12 (stereo not given in full) | -73% (active)
Clc1ccc2c(NCCCN3CCN(c4nc(-n5ccnc5)nc5ccccc45)CC3)ccnc2c1 | -48.8% (active)
Cn1c(NCCc2ccc(O)c(O)c2)nc2c1c(=O)n(Cc1ccc(Cl)cc1)c(=O)n2C | 77.1%
CCN(CC)N=Nc1nn(C(=O)Nc2ccc(Cc3ccccc3)cc2)c2ccc(Cl)cc12 | 22.3%
COC(=O)c1ccc2oc(NC(=O)c3ccc(N4CCOCC4)c([N+](=O)[O-])c3)nc2c1 | 84.6%

These molecules were tested on MALME-3M melanoma in the same assay as above. Details: 10 µM unless noted.

SMILES | growth
OCCCCc1nccc2c1[nH]c1ccccc12 | 115%
CCCn1nc(-c2ccccc2)c2c(-c3ccccc3)onc2c1=O | 96.5%
Cc1cc(N(CCCNc2ccnc3cc(Cl)ccc23)Cc2ccccn2)nc(N2CCCC2)n1 | 70.9%
C=C(C)[C@@H]1CC[C@]2(CN)CC[C@]3(C)[C@H](CC[C@@H]4[C@@]5(C)CCC(N)[C@@](C)(CO)[C@@H]5CC[C@]43C)[C@@H]12 (stereo not given in full) | -85.9% (active)
COc1ccc(-n2ncn(CCCCCCn3cnn(-c4ccc(OC)cc4)c3=O)c2=O)cc1 | 95.7%
O=C(NC1CCOCC1)c1ccc2c(c1)CN(c1ncc(Cc3cccc(-n4cccn4)c3)s1)CC2 | 64.1%
C=C(CNCCc1ccc(O)cc1)[C@@H]1CC[C@]2(COC3CCCCO3)CC[C@]3(C)[C@H](CC[C@@H]4[C@@]5(C)CCC(NCCO)C(C)(C)[C@@H]5CC[C@]43C)[C@@H]12 (stereo not given in full) | -86.4% (active)
Cc1c(C(=O)O[C@H]2[C@@H]3[C@H](C)CC[C@H]3[C@]3(C)O[C@@]2(C2CCCCC2)C[C@H]3OC(=O)CO)ccc2ccccc12 | 42.3%
COc1ccc(Oc2nc(Nc3ccc(N4CCCCC4)nc3)ncc2NC(=O)c2cc(OC)cc(OC)c2)cc1 | 64.4%
O=C(Oc1ccc[nH]c1=O)c1cc([N+](=O)[O-])cc([N+](=O)[O-])c1 | 156%
Cc1cc(N2CCCCC2)nc(N(CCNc2ccnc3cc(Cl)ccc23)Cc2ccccn2)n1 | 74.1%
CCCCOc1ccc(NC(=O)n2nc(N=NN(C)C)c3ccc(Cl)cc32)cc1 | 122%
O=C1NN(C(=O)c2ccc(O)cc2)C(c2ccccc2)=N/C1=C\c1cn(-c2ccccc2)nc1-c1ccccc1 | 99%
COC(=O)/C(=C\c1ccc(OC)cc1)C(=O)N1c2ccccc2Sc2ccccc21 | 32.9%
COc1ccc(Oc2nc(Nc3ccc(N4CCOCC4)nc3)ncc2NC(=O)c2cc(OC)cc(OC)c2)cc1 | 107%
NC(=O)c1c(NC(=O)c2ccc(C(F)(F)F)cc2Cl)sc2c1CCC(=O)C2 | -24.7% (active)
O=C(NCCOCCOCCOCCNC(=O)c1cc2c(o1)C(=O)c1ccccc1C2=O)NC12CC3CC(CC(C3)C1)C2 | -94.5% (active)
COC(=O)c1ccc(CSc2nnc(-c3ccncc3)o2)cc1 | 103%
CCCc1nc2ccccn2c1Nc1ccc(C(=O)NO)cc1 | 86.7%
Fc1ccc(Nc2ccc3cc(OCCCN4CCOCC4)ccc3n2)cc1F | 42.6%

SMILES | growth
C=C1c2c(C)nn(-c3ccc(S(N)(=O)=O)cc3)c2N(C)C23CC1C1(C)c4c(C)nn(-c5ccc(S(N)(=O)=O)cc5)c4N(C)C(C)(CC12)C3 (stereo not given) | 61.6%
C=C1c2c(C)nn(-c3ccc(NC(C)=O)cc3)c2N(C)C23CC1C1(C)c4c(C)nn(-c5ccc(NC(C)=O)cc5)c4N(C)C(C)(CC12)C3 (stereo not given) | 71.1%
C[C@@H]1CC[C@@H]2[C@@H]1[C@H](OC(=O)c1ccc3ccccc3c1)[C@]1(C3CCCCC3)C[C@@H](OC(=O)CO)[C@@]2(C)O1 | 99.9%
CC(C)(C)c1ccc(C(=O)Nc2sc3c(c2C(N)=O)CCC(=O)C3)cc1 | -53.4% (active)
N=c1ccn2c(n1)OC1C(O)C(CO)OC12 (stereo not given) | 43.5%
NC(=Nc1ccc(N)cc1)C(N)=Nc1ccc(N)cc1 | 135%
COc1ccc(/C=C(\C#N)n2nnc3cc(F)c(F)cc32)c(OC)c1OC | 93.4%
C=C1c2c(C)nn(-c3ccc(O)cc3)c2N(C)C23C[C@@H]1C1(C)c4c(C)nn(-c5ccc(O)cc5)c4N(C)C(C)(C[C@H]12)C3 (stereo not given in full) | 58.7%
CSc1ccc(Cl)c(C(=O)Nc2sccc2C(N)=O)c1 | 141%
C=C1c2c(C)nn(-c3ccc(N)cc3)c2N(C)C23CC1C1(C)c4c(C)nn(-c5ccc(N)cc5)c4N(C)C(C)(CC12)C3 (stereo not given) | 102%
CC(=O)Nc1ccc2c(c1)Cc1c(F)cccc1-2 | 130%
C=C(C)[C@@H]1CC[C@]2(CNCCO)CC[C@]3(C)[C@H](CC[C@@H]4[C@@]5(C)CCC(N)[C@@](C)(CO)[C@@H]5CC[C@]43C)[C@@H]12 (stereo not given in full) | -84.2% (active)
Cc1cnc(Nc2ccc(OCCN3CCCC3)cc2)nc1NCc1ccco1 | 105%
Cc1cc(N(CCCNc2ccnc3cc(Cl)ccc23)Cc2ccccn2)nc(N2CCOCC2)n1 | 89.8%
C=C(CNCCc1ccc(O)cc1)[C@@H]1CC[C@]2(COC3CCCCO3)CC[C@]3(C)[C@H](CC[C@@H]4[C@@]5(C)CCC(N)C(C)(C)[C@@H]5CC[C@]43C)[C@@H]12 (stereo not given in full) | -83.9% (active)
Clc1ccc2c(NCCCN3CCN(c4nc(-n5ccnc5)nc5ccccc45)CC3)ccnc2c1 | -83.2% (active)
Cn1c(NCCc2ccc(O)c(O)c2)nc2c1c(=O)n(Cc1ccc(Cl)cc1)c(=O)n2C | 82.3%
CCN(CC)N=Nc1nn(C(=O)Nc2ccc(Cc3ccccc3)cc2)c2ccc(Cl)cc12 | 139%
COC(=O)c1ccc2oc(NC(=O)c3ccc(N4CCOCC4)c([N+](=O)[O-])c3)nc2c1 | 90.5%
